# TDP1 cell CPT = growth inhibition of DT40 Tdp1-/-;hTDP1 cells with camptothecin (screen for TDP1 inhibitors) | chicken DT40 Tdp1-/-;hTDP1 cells + 20 nM CPT, ATP luminescence, 48 h | 420,000 tested, 12% active | Potency, µM (highest dose often 46.2 µM), for inactives: at the top dose activity change, negative = growth inhibition, hits mostly inhibitors; also: potency is read from the fitted curve at half-maximal effect; % is scaled to controls: 0 for no effect and ±100 for the full control effect; nearly all actives have a fitted effect of over 55% in size
#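 Cell growth measured by CellTiter-Glo luminescence after a minimum 48 h, 37 C compound exposure with 20 nM CPT in Tdp1-knockout DT40 cells stably expressing hTDP1, seeded 400/well; qHTS titration format.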
# HepG2 viability = kills HepG2 cells in TGF-b inhibitor counter-screen | HepG2 CAGA-GFP viability, ATP luminescence, 18 h | Potency, µM (doses to about 46.1 µM), without a hit: top-dose activity change, negative = cytotoxicity, usual class: cytotoxic | 410,000 tested, 0.76% active; also: potency is read from the fitted curve at half-maximal effect
#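 CellTiter-Glo luminescence gave cytotoxicity after 18 hours at 37 degrees C. The cells were HepG2 CAGA-GFP in 1% FBS DMEM, stimulated with 500 pg/mL TGF-beta after compound addition. %Activity was normalised to no-cell wells (complete cell-killing) and DMSO (no toxicity), and curves were fitted and classified.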
# TDP1 block = TDP1 (human) enzyme inhibition. Q9NUW8. recombinant TDP1, AlphaScreen DNA substrate cleavage. Potency, µM (series often up to 130 µM), for the others: top-dose activity change, negative = inhibition, usual class: inhibitors. 350,000 tested, 0.28% active. AID 485290; also: potency is read from the fitted curve at half-maximal effect; % is scaled to controls: 0 for no effect and ±100 for the full control effect; nearly all actives have a fitted effect of over 40% in size
# Target sequence (Q9NUW8 whole entry, looked up): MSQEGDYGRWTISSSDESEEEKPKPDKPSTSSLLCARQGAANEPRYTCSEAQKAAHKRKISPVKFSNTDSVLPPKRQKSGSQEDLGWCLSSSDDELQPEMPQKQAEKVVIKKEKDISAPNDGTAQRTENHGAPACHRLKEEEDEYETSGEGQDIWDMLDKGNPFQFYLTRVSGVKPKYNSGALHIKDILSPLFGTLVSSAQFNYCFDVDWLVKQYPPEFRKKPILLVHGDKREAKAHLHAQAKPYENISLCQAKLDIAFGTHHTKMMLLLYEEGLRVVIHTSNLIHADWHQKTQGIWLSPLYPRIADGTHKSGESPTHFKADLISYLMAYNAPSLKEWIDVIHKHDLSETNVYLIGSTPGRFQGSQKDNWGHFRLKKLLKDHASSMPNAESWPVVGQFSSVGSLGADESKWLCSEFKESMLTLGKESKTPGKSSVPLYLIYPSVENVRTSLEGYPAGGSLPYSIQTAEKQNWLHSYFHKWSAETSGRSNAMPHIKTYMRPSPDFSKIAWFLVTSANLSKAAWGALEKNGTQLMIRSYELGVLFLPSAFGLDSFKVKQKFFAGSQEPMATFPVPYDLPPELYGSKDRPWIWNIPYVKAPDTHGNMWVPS
#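 E. coli-derived human Tdp1, 1 nM final. Cpd preinc 15 min RT; substrate 15 nM final, 5 min RT; AS bead mix 10 ug/ml final, 10 min RT. Signal loss = tyrosine-FITC cleavage. No-enzyme wells = max signal.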
# TGFb inhibitor = blocks TGF-b signaling; 410,000 tested, 1.2% active; AID 588855; Potency, µM (doses to about 46.1 µM), without a hit: top-dose activity, negative = inhibition, most hits filed as inhibitors; HepG2 CAGA-GFP TGF-b/SMAD3 reporter, GFP fluorescence, 18 h; TGF-beta stimulated, 500 pg/mL final; also: potency is read from the fitted curve at half-maximal effect; % is scaled to controls: 0 for no effect and ±100 for the full control effect; nearly all actives have a fitted effect of over 65% in size
#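 GFP signal (ex488/em500-530) from TGF-beta-stimulated HEPG2 CAGA-GFP cells, 500 pg/mL final, 18 h at 37 degrees C in DMEM plus 1% FBS, normalized to unstimulated and DMSO-stimulated controls.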
# TDP1 cell noCPT = qHTS for Inhibitors of human tyrosyl-DNA phosphodiesterase 1 (TDP1): qHTS in cells in absence of CPT. Potency, µM (series often up to 46.2 µM), for inactives: at the top dose activity change, negative = growth inhibition, hits mostly inhibitors. 420,000 tested, 15% active. DT40 Tdp1-/- hTDP1 cells, no CPT, ATP luminescence, 48 h. AID 686978, 2013; also: potency is read from the fitted curve at half-maximal effect; % is scaled to controls: 0 for no effect and ±100 for the full control effect; nearly all actives have a fitted effect of over 55% in size
#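 Chicken DT40 Tdp1-/- cells complemented with human TDP1, screened without camptothecin (DMSO vehicle only), 400 cells/well. Compounds pin-transferred, cells incubated at 37 °C for at least 48 hr. Growth read as ATP-dependent luminescence (CellTiter-Glo, 30 min at RT).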
# IL1B secr inh = blocks inflammasome-driven IL-1 beta release. THP-1 LPS/ATP IL-1B secretion, AlphaLISA, 16 h; active compounds read low. activity change, % at 57.5 µM. 360,000 tested, 4.7% active. AID 743279; in the data active = activity change below about -50%; inconclusive = mostly about -30% to -49%; also: % is scaled to controls: 0 for no effect and ±100 for the full control effect
#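 Secreted IL-1B measured by AlphaLISA bead assay after 16 h compound exposure of THP-1 cells; compounds (final up to 57.5 uM) added 1 h before LPS (250 ng/mL) and ATP (1.25 mM) stimulation; lower signal means less secretion.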
# Active calls of the source: *; i = inactive; ? = inconclusive; · = no result given; [ ] = another dose, or the depositor's remark. Shown are actives, neighbours in structure and some others; about 19% of the full set was active somewhere. Unless noted, calls follow the shape of the dose curve; as a rule, active = well fitted curve in the direction sought with a large enough effect; inconclusive = small, poorly fitted or top-dose-only effect, or another doubt; inactive = no such curve, though single readings can be large; an effect the other way counts as inactive or inconclusive.
SMILES,TDP1 cell CPT,HepG2 viability,TDP1 block,TGFb inhibitor,TDP1 cell noCPT,IL1B secr inh
Clc1cccc(-c2noc3ncnc(NC4CCCCC4)c23)c1,21µM*,-5%,6%,0%,26µM*,·
CCOC(=O)CSc1nc2sc3c(c2c(=O)n1-c1ccc(OC)cc1)CCN(C)C3,?,0%,·,0%,?,11
CCCCCCCCOc1ccc(C(=O)O)cc1,-4%,-8%,1%,0%,-3%,13
CCc1ccc(-c2nc(CN3CCC(C(=O)NCCc4ccc(Cl)cc4)CC3)c(C)o2)cc1,-10%,-16%,3%,1%,?,·
c1ccc2c(c1)[nH]c1c(NCC3CCCO3)ncnc12 (centres undefined),?,-23%,4%,?,15µM*,11
Cc1cnc(N=Nc2ccccc2)[nH]1,?,-20%,·,0%,?,-27
COC(=O)c1[nH]c2cc(OC)c(OC)cc2c1NC(=O)c1cccc(OC)c1,?,8%,7%,20%,21µM*,?
CCOC(=O)c1scc(-c2ccccc2)c1S(=O)(=O)Nc1ccc(N(C)C)cc1,?,-9%,14%,?,?,·
O=C(NC1CCCCC1)C(c1ccco1)N(C(=O)c1csnn1)C1CCCC1 (centres undefined),?,-27%,-5%,-26%,16µM*,0
Cc1ccc(/C=C/C(=O)c2ccccc(=O)c2O)cc1C,23µM*,-48%,11%,10µM*,13µM*,-81*
CCCC[C@@H]1CCCO[C@@](C(=O)NCc2ccc(S(C)(=O)=O)cc2)(C(F)(F)F)C1,·,-27%,10%,?,·,·
CC(C)CC1CCCCC1OC(=O)C[N+]1(C)CCCCC1 (centres undefined),?,1%,1%,12%,10µM*,-19
N#Cc1ccc(CN2CC3(CCN(C(=O)c4cnccn4)CC3)C2)cc1,-1%,·,·,·,0%,·
COc1ccc(OC)c(-c2cc(C3CCN(c4ncccc4[N+](=O)[O-])CC3)[nH]n2)c1,?,0%,-11%,?,?,?
COc1ccc(-c2nc3ccc(C4=NNC(=O)CC4C)cc3[nH]2)cc1 (centres undefined),?,·,·,·,13µM*,·
CC(/C=N/N1CCN(c2ccc(C)cc2)CC1)=C\c1ccccc1,7%,7%,-3%,1%,-7%,-17
Cc1cc(=O)oc2cc(OCC3CC(c4ccc(Br)cc4)=NO3)ccc12 (centres undefined),?,-2%,2%,16%,16µM*,25
COc1ccc(C2c3c(ncn(CCN4CCOCC4)c3=N)Oc3ccc4ccccc4c32)cc1OC (centres undefined),?,14µM*,6%,?,?,-87*
CCOC(=O)CSc1nc2sc3c(c2c(=O)n1-c1ccccc1)CC(C(C)C)OC3 (centres undefined),?,-15%,0%[12.3 µM],15%,?,·
CCOC(=O)/C(N=Nc1sc(C(=O)OCC)c(C)c1C(=O)OCC)=C(\C)O,·,·,6%,·,·,·
COc1ccc(-n2c(C)nc3sc4c(c3c2=O)CCCC4)cc1,·,·,1%,·,·,·
COc1ccc(NC(=O)CC2C(=O)N(c3cccc(C)c3)C(=O)N2Cc2cccnc2)cc1 (centres undefined),?,-8%,-6%,-10%,-18%,·
CCc1cccc(C)c1NC(=O)CSc1n[nH]c(N)n1,-2%,9%,0%,3%,9%,13
COc1cc(NC(=O)CSc2nc(C3CC3)nc3ccccc23)cc(OC)c1,-5%,-41%,·,4%,?,-16
CCCCCCN1C2=NCCN2c2ccccc21,?,-19%,5%,0%,?,-21
SMILES,TDP1 cell CPT,HepG2 viability,TDP1 block,TGFb inhibitor,TDP1 cell noCPT,IL1B secr inh
CC(C)C(=O)N(Cc1ccccc1)c1ccccn1,-16%,-15%,6%,14%,-11%,?
CCc1cccc(C)c1NC(=O)C1CCCN1C(=O)NCc1ccccc1 (centres undefined),-4%,-29%,-18%,-6%,0%,-9
Cc1nc(N2CCN(S(=O)(=O)c3ccccc3)CC2)c2cc(-c3ccccc3)sc2n1,15µM*,21%,1%,2%,?,-23
CCCCn1c2ccc(C)cc2c2nnc(SCCN3CCCCC3)nc21,?,-35%,·,-26%,21µM*,-78*
COc1ccc(NC(=O)C(c2ccccc2)N(C)C(=O)c2ccc(=O)[nH]c2)cc1 (centres undefined),0%,2%,1%,13%,1%,11
C=CC[n+]1c(/C=C/c2ccc(OC(C)=O)c(OC)c2)ccc2ccccc21,7.3µM*,-56%,·,-5%,12µM*,-99*
C=CC[n+]1c(-c2ccccc2)csc1NC(C)(C)C,5%,-11%,3%,1%,-24%,-19
COc1ccc(-c2coc3c(C(=O)NCCN(C)C)cccc23)c(C)c1,?,-31%,·,28%,?,-21
CC(C)N(C(=O)Cn1cc(SCC(=O)Nc2ccccc2F)c2ccccc21)C(C)C,?,-37%,3%,0%,13µM*,·
CC(C)N1CCC(N2CCN(CCCc3ccccc3)CC2CCO)CC1 (centres undefined),-2%,3.2µM*,1%,1%,?,-13
O=C(Cc1ccccc1)Nc1ccnn1C1CCN(Cc2nccs2)CC1,0%,7%,2%,6%,36%,0
Cc1ccc(S(=O)(=O)c2cc3c(=O)n4ccccc4nc3n(C3CCCCC3)c2=N)cc1,?,-8%,2%,26%,21µM*,i
CSc1nn(Cc2ccccc2C)c(NC(C)=O)c1S(=O)(=O)c1ccc(C)cc1,?,3%,0%,?,15µM*,·
C=C(C)c1cccc(C(C)(C)NC(=O)Nc2cc(C)ccn2)c1,?,-17%,4%,11µM*,?,-27

# Source: PubChem
